These results are taken from the supplement of paper PMC11634586.

Where a name gives a salt, the structure may show the parent alone. Unmarked numbers belong to inactive results.

The assay relates to NCI-H1688. The assay can be described thus: inhibition of cell viability relative to untreated control (fraction); higher = stronger growth inhibition, active = 0.5 or more. As to conditions: 30 µM; 24 h. In a few lines:
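Inhibition of cell viability appears as a fraction, based on viability relative to untreated cells. The assay used NCI-H1688 small cell lung cancer cells seeded in 96-well plates at 3 × 10^3 cells/well, treated one day later with a natural compound library (TargetMol) at 30 µM for 24 h at 37°C and 5% CO2. Absorbance at 450 nm with Cell Counting Kit-8 was recorded in triplicate.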
Turning to `COc1c(O)cc2c(c1O)[C@@H]1O[C@H](CO)[C@@H](O)[C@H](O)[C@H]1OC2=O` [Bengenin], the “inhibition of cell viability” value is 0.0368.

For `O=C(CCc1ccc(O)cc1)c1c(O)cc(O)cc1O[C@@H]1O[C@H](CO)[C@@H](O)[C@H](O)[C@H]1O` [Phlorizin], the “inhibition of cell viability” value is -0.0544.

For the compound `C[C@H]1[C@@H](O)O[C@@H]2O[C@@]3(C)CC[C@H]4[C@H](C)CC[C@@H]1[C@@]24OO3` [Dihydroartemisinin], the “inhibition of cell viability” value was 0.644 (active).

Turning to `CC(=O)OC1CC2CCC1(C)C2(C)C` (stereo not drawn) [Bornyl acetate], the “inhibition of cell viability” value is -0.214.

For the compound `COc1c2occc2cc2ccc(=O)oc12` [8-Methoxypsoralen], the “inhibition of cell viability” value was 0.302.

On to `C[C@H]1CC[C@@]2(OC1)O[C@H]1C[C@H]3[C@@H]4CC[C@@H]5C[C@@H](O)CC[C@]5(C)[C@H]4CC[C@]3(C)[C@H]1[C@@H]2C` [Sarsasapogenin], for which the “inhibition of cell viability” value is -0.0422.

As to `OCc1ccccc1O[C@@H]1O[C@H](CO)[C@@H](O)[C@H](O)[C@H]1O`, the “inhibition of cell viability” value is -0.21.

Consider `CC[C@H](C)C(=O)O[C@H]1C[C@@H](C)C=C2C=C[C@H](C)[C@H](CC[C@@H]3C[C@@H](O)CC(=O)O3)[C@H]21` [Lovastatin], for which the “inhibition of cell viability” value is 0.836 (active).

For `O=c1c2ccccc2oc2ccccc12` [Xanthone], the “inhibition of cell viability” value was -0.129.

Take `O=C(O)CCc1ccc(O)cc1` [Phloretic acid]: the “inhibition of cell viability” value is 0.081.

On to `COc1cc(/C=C/C(=O)O)ccc1O` [Ferulic Acid], for which the “inhibition of cell viability” value was 0.0447.

As to `OC[C@H]1O[C@@H](Oc2ccc(O)cc2)[C@H](O)[C@@H](O)[C@@H]1O` [Arbutin], the “inhibition of cell viability” value is -0.263.

On to `C[C@H](CCC(=O)NCCS(=O)(=O)O)[C@H]1CC[C@H]2[C@@H]3[C@H](O)C[C@@H]4C[C@H](O)CC[C@]4(C)[C@H]3C[C@H](O)[C@]12C` [Taurocholic acid sodium salt hydrate], for which the “inhibition of cell viability” value was -0.0242.

In the case of `CC(C)=CCC/C(C)=C/C=O` [Citral], the “inhibition of cell viability” value is 0.192.

With `O=C(O)c1ccc(O)c(O)c1` [Protocatechuic acid], the “inhibition of cell viability” value is 0.00558.

As for `COc1cc2ccc(=O)oc2cc1O` [Scopoletin], the “inhibition of cell viability” value is -0.00563.

On to `O=C(O)[C@H]1O[C@@H](Oc2cc3oc(-c4ccc(O)cc4)cc(=O)c3c(O)c2O)[C@H](O)[C@@H](O)[C@@H]1O` [Breviscapin], for which the “inhibition of cell viability” value is 0.262.

With `C[C@@H]1O[C@@H](O[C@H]2[C@H](Oc3cc(O)c4c(c3)O[C@H](c3ccc(O)cc3)CC4=O)O[C@H](CO)[C@@H](O)[C@@H]2O)[C@H](O)[C@H](O)[C@H]1O` [Naringin], the “inhibition of cell viability” value was 0.06.

On to `C[C@@H]1O[C@@H](OC[C@H]2O[C@@H](Oc3c(-c4ccc(O)c(O)c4)oc4cc(O)cc(O)c4c3=O)[C@H](O)[C@@H](O)[C@@H]2O)[C@H](O)[C@H](O)[C@H]1O` [Rutin], for which the “inhibition of cell viability” value was 0.272.

In the case of `CC1(C)CC[C@]2(C(=O)O)[C@H](O)C[C@]3(C)C(=CC[C@@H]4[C@@]5(C)CC[C@H](O)[C@@](C)(C=O)[C@@H]5CC[C@]43C)[C@@H]2C1` [Quillaic Acid], the “inhibition of cell viability” value was 0.0942.

Regarding `O=C[C@H](O)[C@@H](O)[C@H](O)CO` (racemic) [DL-Xylose], the “inhibition of cell viability” value was -0.162.

Take `NC(=O)NC1NC(=O)NC1=O` (stereo not drawn) [Allantoin]: the “inhibition of cell viability” value is 0.00777.

For `CC1(C)C2CCC1(C)C(O)C2` (stereo not drawn) [Borneol], the “inhibition of cell viability” value is 0.16.

For `NCCCNCCCCNCCCN` [Spermine], the “inhibition of cell viability” value is -0.283.

Turning to `CNC[C@H](O)c1ccc(O)c(O)c1` [Epinephrine bitartrate], the “inhibition of cell viability” value is 0.0849.

For the compound `CCCCCC=CCC=CCCCCCCCC(=O)OC(COC(=O)CCCCCCCCCCCCCCC)COP(=O)([O-])OCC[N+](C)(C)C` [L-α-Phosphatidylcholine], the “inhibition of cell viability” value is 0.136.

In the case of `CC[C@@]1(O)C(=O)OCc2c1cc1n(c2=O)Cc2cc3cc(O)ccc3nc2-1` [Hydroxy Camptothecine], the “inhibition of cell viability” value was 0.97 (active).

Consider `C=CCc1ccc(O)c(-c2ccc(O)c(CC=C)c2)c1` [Honokiol], for which the “inhibition of cell viability” value was 0.844 (active).

On to `Cc1cc2nc3c(=O)[nH]c(=O)nc-3n(C[C@H](O)[C@H](O)[C@H](O)CO)c2cc1C` [Riboflavin], for which the “inhibition of cell viability” value was 0.284.

For the compound `C=C1C(=O)O[C@@H]2/C=C(\C)CC/C=C(\C)CC[C@@H]12` [Costunolide], the “inhibition of cell viability” value was 0.333.

With `C=C(C)[C@@H]1CC[C@]2(CO)CC[C@]3(C)[C@H](CC[C@@H]4[C@@]5(C)CC[C@H](O)C(C)(C)[C@@H]5CC[C@]43C)[C@@H]12` [Betulin], the “inhibition of cell viability” value is 0.831 (active).

On to `O=c1oc2c(O)c(O)cc3c(=O)oc4c(O)c(O)cc1c4c23` [Ellagic acid], for which the “inhibition of cell viability” value was -0.099.

`O=c1oc2ccccc2c(O)c1Cc1c(O)c2ccccc2oc1=O` [Dicumarol]: the “inhibition of cell viability” value was 0.308.

As for `C=C(C)[C@H]1CC=C(C)C(=O)C1` [(S)-(+)-Carvone], the “inhibition of cell viability” value was 0.248.

On to `C[C@@H]1O[C@@H](O[C@H]2[C@H](O[C@H]3CC[C@@]4(C)[C@@H](CC[C@]5(C)[C@@H]4CC=C4[C@@H]6CC(C)(C)CC[C@]6(C(=O)O)CC[C@]45C)[C@]3(C)CO)OC[C@H](O)[C@@H]2O)[C@H](O)[C@H](O)[C@H]1O` [Alpha-Hederin], for which the “inhibition of cell viability” value is 0.999 (active).

As for `Cn1c(=O)c2nc[nH]c2n(C)c1=O` [Theophylline], the “inhibition of cell viability” value is -0.0544.

As for `COc1ccc2cc1Oc1ccc(cc1)C[C@H]1c3cc(c(OC)cc3CCN1C)Oc1c(O)c(OC)cc3c1[C@H](C2)N(C)CC3` [(+)-Fangchinoline], the “inhibition of cell viability” value is 0.984 (active).

In the case of `CC(C)[C@@H](C)/C=C/[C@@H](C)[C@H]1CC[C@H]2C3=CC=C4C[C@@H](O)CC[C@]4(C)[C@H]3CC[C@]12C` [Ergosterol], the “inhibition of cell viability” value is -0.172.
